The source of these data is PubChem BioAssay.

Assay [1] can be described thus: A549 cell viability effects, profiling panel, calcein-AM fluorescence, 48 h, basal (AID 1162). Particulars: higher = more signal.
The nature of assay [2]: adipocyte viability effects, profiling panel, cell-based, 3T3-L1 adipocytes, calcein-AM fluorescence, 48 h, basal (AID 1163). The note with it: 3T3-L1 adipocytes viability, higher = more signal.
A short description of assay [3]: HepG2 cell viability effects, profiling panel, calcein-AM fluorescence, 48 h, basal (AID 1164). The note with it: higher = more signal.
A short description of assay [4]: MM1S cell viability effects, profiling panel, calcein-AM fluorescence, 48 h, basal (AID 1165).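 Note: viability of MM1S multiple myeloma cells under basal unstimulated conditions.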 Particulars: higher = more signal.
Assay [5] is described as follows: basal RPMI8226 viability, no added stimulus, profiling panel, cell-based, calcein-AM fluorescence, 48 h, PK04 Diversity Set (AID 1166).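 Note: cells grown under basal conditions without added stimulus.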 The note with it: RPMI8226 myeloma viability, higher = more signal.
Assay [6] is described as follows: basal HepG2 mitochondrial membrane potential changes, profiling panel, cell-based, JC-1 fluorescence, 24 h, 100 nL compound (AID 1167). Particulars: higher = more signal.
Assay [7] in a line: basal 3T3-L1 adipocyte mitochondrial potential changes, profiling panel, cell-based, JC-1 fluorescence, 3T3-L1 adipocytes, 24 h, 100 nL compound (AID 1168). Particulars: JC-1 mitochondrial fluorescence, higher = more signal, called active from +8 up or from −8 down.
Assay [8] in a line: basal RPMI8226 mitochondrial membrane potential changes, profiling panel, cell-based, JC-1 fluorescence, 24 h, 100 nL compound (AID 1169). The note with it: RPMI8226 myeloma, JC-1 mitochondrial potential fluorescence, higher = more signal.
Assay [9] is described as follows: basal MM1S mitochondrial membrane potential changes, profiling panel, cell-based, JC-1 fluorescence, 24 h, 100 nL compound (AID 1170). The note with it: higher = more signal.
Assay [10] in a line: A549 lung cancer cell viability effects, profiling panel, resazurin fluorescence, 24 h, PK04 Diversity Set (AID 1171). The note with it: higher = more signal, called active from +8 up or from −8 down.

The source made the active and inactive calls.
Note: test concentration not given here.

Turning to `C=CCN1C(=O)[C@@]2(O[C@@H](CCO)[C@H]([Si](C)(C)c3ccc(OC)cc3)[C@H]2C)c2cc(N3CCOC3=O)ccc21`, the z-score in assay [1] was -2.23; in assay [2], 1.33; in assay [3] it was -4.75; in assay [4], -2.77; in [5] it was -4.38; in [6], -2.9. The z-score in assay [7] was 1.25 (inactive); in assay [8] it was -1.08; in assay [9], -2.3; in assay [10] it was -3.36 (inactive).

`C=C(COC)/C(=C/C[C@H](OC(C)=O)c1cccc(OCCO)c1)c1cnc2ccccc2c1`: the z-score in [1] is 0.858; in assay [2] it was 1.01; in assay [3] it was 0.455; in assay [4], -2.78; in assay [5], -0.114; in assay [6] it was 0.713. Also, the z-score in assay [7] was -0.437 (inactive); in [8], 0.23; in [9], -0.0946; in assay [10], 0.127 (inactive).

As to `CN1C(=O)[C@@H]2[C@@H](CC(COc3ccccc3)=C([C@H](O)CCc3ccccc3)[C@@H]2CO)C1=O`, the z-score was 1.9 in assay [1]; -0.13 in assay [2]; 0.943 in assay [3]; 0.445 in assay [4]; -0.388 in assay [5]; 0.397 in assay [6]. Moreover, the z-score is 0.813 (inactive) in assay [7], -0.274 in assay [8], 0.472 in assay [9] and -0.123 (inactive) in [10].

With `COCC(=C=CC[C@H](O)c1cccc(OCCO)c1)C[C@H](O)COCc1ccccc1`, the z-score in assay [1] was 0.276; in assay [2], -0.48; in assay [3] it was 0.0978; in [4], 0.103; in assay [5], -0.557; in assay [6] it was -0.487. Also, the z-score in assay [7] is -0.3 (inactive); in assay [8] it was 0.191; in [9] it was -0.701; in assay [10], -0.359 (inactive).

With `COc1ccc(CCNC(=O)[C@@]2(Cc3ccccc3I)c3ccccc3C(=O)N(Cc3ccccc3Cl)[C@H]2c2ccc(CO)cc2)cc1`, the z-score is -0.613 in [1]; -0.073 in [2]; -0.63 in assay [3]; -3.36 in assay [4]; -1.92 in assay [5]; 0.962 in [6]. The z-score in assay [7] was 0.119 (inactive); in assay [8], -0.0808; in assay [9] it was -0.413; in assay [10] it was 0.109 (inactive).

Consider `C=C(COC)C(=O)CC[C@@H](OC(=O)c1cccnc1)c1ccccc1OCCO`, for which the z-score in assay [1] is -0.0755; in [2], 0.46; in assay [3], -1.16; in [4], -3.38; in assay [5], -3.82; in assay [6], -0.758. Also, the z-score is 1.08 (inactive) in assay [7], -0.67 in assay [8], -2.43 in [9] and 0.1 (inactive) in assay [10].

Turning to `[N-]=[N+]=NCc1ccccc1[C@@H]1OC(c2ccc(OCCCO)cc2)=N[C@]1(Cc1ccccc1N=[N+]=[N-])C(=O)NCCN1CCOCC1`, the z-score in assay [1] was 0.0239; in assay [2] it was 0.727; in assay [3] it was 0.695; in assay [4] it was -1.17; in assay [5] it was -1.09; in assay [6] it was 0.988. For the same compound, the z-score was 0.564 (inactive) in [7], -0.96 in assay [8], -0.212 in assay [9] and 0.162 (inactive) in [10].

`COc1ccc(C(=O)Nc2cccc(CN3C(=O)[C@]4(O[C@H](CCn5cc([C@H](O)c6ccccc6)nn5)[C@@H]([Si](C)(C)c5ccc(OC)cc5)[C@@H]4C)c4ccccc43)c2)cc1`: the z-score in assay [1] was -1.17; in assay [2], 0.408; in [3], -2.1; in [4], -3.03; in assay [5] it was -2.99; in assay [6], 2.27. Further, the z-score is -0.386 (inactive) in assay [7], -0.989 in [8], -1.12 in assay [9] and -2.56 (inactive) in assay [10].

`COC(=O)[C@@]1(Cc2ccccc2)[C@H]2c3cc(C(=O)N(C)C)n(CCn4cc([N+](=O)[O-])nc4C)c3C[C@H]2CN1C(=O)c1ccccc1`: the z-score was -0.461 in assay [1]; 0.297 in [2]; -1.17 in assay [3]; 0.506 in assay [4]; 0.911 in assay [5]; 0.547 in assay [6]. Besides, the z-score was 0.0518 (inactive) in assay [7], -0.0192 in assay [8], 0.377 in assay [9] and -0.0815 (inactive) in assay [10].

On to `CN1C(=O)C2C(C1=O)C1C=C(CCCO)C2C(c2cccs2)N1Cc1cc2c(cc1Br)OCO2` (stereo not given), for which the z-score in assay [1] was 0.952; in [2], 0.225; in [3], 0.557; in assay [4], -0.635; in [5] it was -1.44; in assay [6] it was -0.129. The z-score in assay [7] is -0.859 (inactive); in [8], -0.309; in assay [9] it was 0.872; in [10] it was -0.0723 (inactive).

Turning to `COCCOC(=O)N1C(=O)[C@@]2(c3cc(C#CC4=CCCCC4)ccc31)[C@H](c1ccc(O)cc1)N1[C@H](c3ccccc3)[C@H](c3ccccc3)OC(=O)[C@H]1[C@@H]2C(=O)NC[C@H](O)c1ccccc1`, the z-score in assay [1] is -0.309; in assay [2], -0.539; in assay [3] it was 0.778; in assay [4], -1.3; in assay [5] it was -3.84; in assay [6], -1.83. The z-score in [7] is 2.04 (inactive); in assay [8], -1.08; in assay [9], -1.06; in assay [10], -2.06 (inactive).

In the case of `CN(C)CCCNC(=O)[C@@H]1c2ccccc2C(=O)N(C2CCCCC2)[C@H]1c1ccc(CO)cc1`, the z-score in assay [1] is 0.634; in assay [2], -0.318; in assay [3], 0.821; in assay [4], -0.592; in assay [5] it was -0.514; in assay [6] it was 2.43. The z-score was 0.626 (inactive) in assay [7], 0.363 in assay [8], -0.243 in assay [9] and 0.887 (inactive) in assay [10].

Consider `CC(C)CNC(=O)[C@@H]1c2ccccc2C(=O)N(C2CCCCC2)[C@H]1c1ccc(CO)cc1`, for which the z-score was 2.93 in assay [1]; 0.258 in [2]; 1.41 in assay [3]; 0.0402 in [4]; 0.424 in [5]; 4.35 in assay [6]. Also, the z-score in assay [7] is 1.16 (inactive); in [8], 0.301; in [9] it was -0.605; in assay [10], 2.26 (inactive).

For the compound `C=C(/C(=C/C[C@@H](OC(=O)c1ccncc1)c1cccc(OCCO)c1)c1cnc2ccccc2c1)C(C)C`, the z-score in [1] was 0.509; in assay [2], 1.55; in assay [3], 0.0856; in assay [4], -2.52; in assay [5], -0.467; in assay [6], 1.42. The z-score in [7] was -0.45 (inactive); in assay [8], -0.533; in assay [9] it was 0.817; in assay [10] it was 0.128 (inactive).

For `COc1ccc(C(O)C2C=CC3C(=O)N(c4ccccc4)C(=O)C3N2Nc2ccccc2)cc1` (stereo not given), the z-score in assay [1] is -0.0572; in assay [2], -0.936; in [3], 0.204; in [4] it was 0.254; in assay [5], 0.0459; in [6], -1.2. The z-score is -0.233 (inactive) in assay [7], -0.402 in [8], -0.626 in assay [9] and 0.117 (inactive) in assay [10].

In the case of `COc1cc2c(cc1O)C(c1ccc(CN3CCCC3)cc1)N(C)CC2` (stereo not given), the z-score in assay [1] is 0.105; in assay [2], -0.582; in assay [3] it was 0.339; in assay [4], 0.752; in assay [5] it was 0.0578; in assay [6], 0.224. The z-score is 0.585 (inactive) in assay [7], 0.224 in assay [8], -0.699 in [9] and -1.18 (inactive) in [10].
